For some assays here: Results with a measured potency or affinity are listed apart.
Assays:
Parameters in all cases: scale not given: direction of the effect not stated beside the values
[1] = biological target: Protein translocase subunit SecA (Escherichia coli (strain K12)) (UniProt P10408); assay: Assay to Identify E. coli SecA ATPase Inhibitors; format: functional; details: 30 µM
[2] = biological target: T1, Ubiquitin-activating enzyme e1, putative (Leishmania donovani (strain BPK282A1)) (UniProt E9BSI1); assay: Leishmania donovani Ubiquitin Activating Enzyme (LdE1); format: functional; details: 30 µM
T1 sequence (whole entry): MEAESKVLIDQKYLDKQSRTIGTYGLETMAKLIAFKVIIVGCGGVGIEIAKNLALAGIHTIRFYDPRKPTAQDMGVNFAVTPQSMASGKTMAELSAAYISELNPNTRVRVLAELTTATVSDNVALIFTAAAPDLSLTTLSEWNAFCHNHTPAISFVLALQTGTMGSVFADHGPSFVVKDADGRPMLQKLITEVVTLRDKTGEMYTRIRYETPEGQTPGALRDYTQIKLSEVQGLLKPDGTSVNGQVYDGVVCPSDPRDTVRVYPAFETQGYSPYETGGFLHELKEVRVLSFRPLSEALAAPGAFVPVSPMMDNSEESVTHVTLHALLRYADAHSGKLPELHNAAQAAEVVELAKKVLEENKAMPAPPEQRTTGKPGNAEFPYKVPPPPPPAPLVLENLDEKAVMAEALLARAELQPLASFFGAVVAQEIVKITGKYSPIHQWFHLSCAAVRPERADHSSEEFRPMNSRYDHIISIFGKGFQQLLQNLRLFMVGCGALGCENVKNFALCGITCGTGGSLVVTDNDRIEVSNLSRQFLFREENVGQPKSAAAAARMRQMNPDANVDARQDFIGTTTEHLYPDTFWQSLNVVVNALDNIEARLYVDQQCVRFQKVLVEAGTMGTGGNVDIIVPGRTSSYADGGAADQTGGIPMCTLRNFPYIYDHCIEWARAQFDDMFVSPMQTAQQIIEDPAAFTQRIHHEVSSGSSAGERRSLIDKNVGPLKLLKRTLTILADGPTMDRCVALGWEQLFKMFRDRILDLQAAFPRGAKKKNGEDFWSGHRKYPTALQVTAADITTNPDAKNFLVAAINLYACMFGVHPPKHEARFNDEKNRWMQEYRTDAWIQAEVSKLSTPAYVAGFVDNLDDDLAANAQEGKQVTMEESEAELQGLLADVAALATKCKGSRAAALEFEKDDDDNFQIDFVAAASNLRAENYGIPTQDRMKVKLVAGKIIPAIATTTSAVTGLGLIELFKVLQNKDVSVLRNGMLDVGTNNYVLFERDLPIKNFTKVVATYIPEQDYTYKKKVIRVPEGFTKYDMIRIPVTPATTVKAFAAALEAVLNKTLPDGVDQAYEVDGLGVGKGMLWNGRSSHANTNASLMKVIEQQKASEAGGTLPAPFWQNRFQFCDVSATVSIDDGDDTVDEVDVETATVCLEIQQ

[3] = biological target: AMP-activated protein kinase, AMPK (Homo sapiens) (UniProt P54646+O43741+P54619+Q9UGJ0+Q9Y478+Q13131+Q9UGI9); assay: AMP-dependent Kinase enzyme assay. An in vitro enzyme assay that detects ADP turnover that is directly proportional to AMPK activity. This uses naive AMPK that is activated during the assay with MK-8722; format: functional; details: 30 µM
[4] = biological target: Sialic acid-binding Ig-like lectin 9 (Homo sapiens) (UniProt Q9Y336); assay: Hs-Siglec9 ALPHAscreen SOP 20170721; details: 10 µM
Chain of Sialic acid-binding Ig-like lectin 9 (Homo sapiens) (Q9Y336 whole entry): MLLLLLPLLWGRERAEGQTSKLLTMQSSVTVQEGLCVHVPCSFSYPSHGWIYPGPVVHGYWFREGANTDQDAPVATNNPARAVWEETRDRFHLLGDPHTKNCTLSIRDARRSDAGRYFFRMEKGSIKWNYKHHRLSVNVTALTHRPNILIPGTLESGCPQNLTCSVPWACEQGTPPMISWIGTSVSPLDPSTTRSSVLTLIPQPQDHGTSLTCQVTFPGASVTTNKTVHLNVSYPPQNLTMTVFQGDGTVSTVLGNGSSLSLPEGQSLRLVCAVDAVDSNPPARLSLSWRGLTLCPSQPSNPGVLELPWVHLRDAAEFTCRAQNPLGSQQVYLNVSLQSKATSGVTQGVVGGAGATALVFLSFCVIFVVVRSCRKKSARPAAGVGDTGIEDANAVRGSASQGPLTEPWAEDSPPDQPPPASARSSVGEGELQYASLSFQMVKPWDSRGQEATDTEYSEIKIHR

Trypanosoma cruzi = assay: Trypanosoma cruzi phosphomannomutase and mannose-1-phosphate guanylyltransferase assay; format: functional; details: 10 µM
[5] = biological target: T2, Arginase-2, mitochondrial (Homo sapiens) (UniProt P78540); assay: in vitro enzyme assay to detect the production of urea directly proportional to the activity of Arginase II; format: functional; details: 33.3 µM; further: in the data most compounds retested in dose-response had high values
T2 sequence (whole entry): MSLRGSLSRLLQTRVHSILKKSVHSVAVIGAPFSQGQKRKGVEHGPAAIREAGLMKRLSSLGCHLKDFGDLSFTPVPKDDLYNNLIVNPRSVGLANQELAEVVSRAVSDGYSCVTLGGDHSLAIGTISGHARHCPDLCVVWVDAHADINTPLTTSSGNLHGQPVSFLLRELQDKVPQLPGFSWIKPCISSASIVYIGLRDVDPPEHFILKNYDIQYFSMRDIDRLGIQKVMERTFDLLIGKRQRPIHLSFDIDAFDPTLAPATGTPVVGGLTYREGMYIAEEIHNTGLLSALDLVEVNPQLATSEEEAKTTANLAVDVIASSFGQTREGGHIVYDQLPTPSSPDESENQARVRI

[6] = biological target: T3, Proteasome subunit beta (Trypanosoma cruzi) (UniProt O96673); assay: Trypanosoma cruzi proteasome chymotrypsin-like activity (TcProtChymo) assay.; further: in the data most compounds retested in dose-response had high values; format: functional; details: 9.37 µM
T3 sequence (whole entry): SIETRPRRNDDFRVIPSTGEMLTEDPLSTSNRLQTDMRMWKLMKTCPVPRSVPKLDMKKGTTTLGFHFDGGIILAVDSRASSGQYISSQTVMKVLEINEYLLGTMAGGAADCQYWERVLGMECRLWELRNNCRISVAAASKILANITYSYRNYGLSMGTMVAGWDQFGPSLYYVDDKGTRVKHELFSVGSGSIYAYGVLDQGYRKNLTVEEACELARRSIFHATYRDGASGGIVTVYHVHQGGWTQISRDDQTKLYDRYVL

Homo sapiens = organism: Homo sapiens; assay: To identify inhibition of the IFN signalling (Jak-Stat) pathway via expression of an eGFP reporter gene under the control of an IFN-stimulated response element (ISRE) containing MxA promoter.; format: functional; details: 30 µM
[7] = biological target: T4, Tyrosyl-tRNA synthetase, putative (Trypanosoma cruzi (strain CL Brener)) (UniProt Q4DSP6); assay: Trypanosoma cruzi tyrosyl tRNA synthetase (TcYRS) _High Tyrosine SOP; format: functional; details: 30 µM; further: in the data most compounds retested in dose-response had high values
T4 sequence (whole entry): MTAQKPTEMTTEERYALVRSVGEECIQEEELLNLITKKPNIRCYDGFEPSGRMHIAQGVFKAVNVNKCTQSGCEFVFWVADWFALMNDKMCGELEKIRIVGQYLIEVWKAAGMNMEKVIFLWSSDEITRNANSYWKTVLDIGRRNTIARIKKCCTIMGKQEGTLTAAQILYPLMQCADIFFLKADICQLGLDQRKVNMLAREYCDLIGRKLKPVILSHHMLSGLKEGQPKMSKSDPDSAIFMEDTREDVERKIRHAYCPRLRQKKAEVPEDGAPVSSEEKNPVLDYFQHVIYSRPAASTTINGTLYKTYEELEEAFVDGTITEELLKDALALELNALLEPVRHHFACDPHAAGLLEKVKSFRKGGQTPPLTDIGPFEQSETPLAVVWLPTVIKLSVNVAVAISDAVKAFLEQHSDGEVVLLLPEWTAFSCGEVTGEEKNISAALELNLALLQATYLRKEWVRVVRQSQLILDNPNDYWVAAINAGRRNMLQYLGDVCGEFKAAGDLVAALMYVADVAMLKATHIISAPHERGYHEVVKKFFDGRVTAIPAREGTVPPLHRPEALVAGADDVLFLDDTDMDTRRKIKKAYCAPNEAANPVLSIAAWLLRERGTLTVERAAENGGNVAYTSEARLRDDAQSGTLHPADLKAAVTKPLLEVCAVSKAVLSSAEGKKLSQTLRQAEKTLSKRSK

[8] = biological target: T4, Tyrosyl-tRNA synthetase, putative (Trypanosoma cruzi (strain CL Brener)); assay: Trypanosoma cruzi tyrosyl tRNA synthetase (TcYRS) SOP; format: functional; details: 30 µM
[9] = biological target: Chromo domain-containing protein 1 (Saccharomyces cerevisiae (strain ATCC 204508 / S288c) (Baker's yeast)) (UniProt P32657); assay: ScCHD-1 Enzyme Inhibition Assay; format: functional; details: 30 µM; further: in the data most compounds retested in dose-response had high values
Chain of Chromo domain-containing protein 1 (Saccharomyces cerevisiae (strain ATCC 204508 / S288c) (Baker's yeast)) (P32657 whole entry, the tested form may be a part): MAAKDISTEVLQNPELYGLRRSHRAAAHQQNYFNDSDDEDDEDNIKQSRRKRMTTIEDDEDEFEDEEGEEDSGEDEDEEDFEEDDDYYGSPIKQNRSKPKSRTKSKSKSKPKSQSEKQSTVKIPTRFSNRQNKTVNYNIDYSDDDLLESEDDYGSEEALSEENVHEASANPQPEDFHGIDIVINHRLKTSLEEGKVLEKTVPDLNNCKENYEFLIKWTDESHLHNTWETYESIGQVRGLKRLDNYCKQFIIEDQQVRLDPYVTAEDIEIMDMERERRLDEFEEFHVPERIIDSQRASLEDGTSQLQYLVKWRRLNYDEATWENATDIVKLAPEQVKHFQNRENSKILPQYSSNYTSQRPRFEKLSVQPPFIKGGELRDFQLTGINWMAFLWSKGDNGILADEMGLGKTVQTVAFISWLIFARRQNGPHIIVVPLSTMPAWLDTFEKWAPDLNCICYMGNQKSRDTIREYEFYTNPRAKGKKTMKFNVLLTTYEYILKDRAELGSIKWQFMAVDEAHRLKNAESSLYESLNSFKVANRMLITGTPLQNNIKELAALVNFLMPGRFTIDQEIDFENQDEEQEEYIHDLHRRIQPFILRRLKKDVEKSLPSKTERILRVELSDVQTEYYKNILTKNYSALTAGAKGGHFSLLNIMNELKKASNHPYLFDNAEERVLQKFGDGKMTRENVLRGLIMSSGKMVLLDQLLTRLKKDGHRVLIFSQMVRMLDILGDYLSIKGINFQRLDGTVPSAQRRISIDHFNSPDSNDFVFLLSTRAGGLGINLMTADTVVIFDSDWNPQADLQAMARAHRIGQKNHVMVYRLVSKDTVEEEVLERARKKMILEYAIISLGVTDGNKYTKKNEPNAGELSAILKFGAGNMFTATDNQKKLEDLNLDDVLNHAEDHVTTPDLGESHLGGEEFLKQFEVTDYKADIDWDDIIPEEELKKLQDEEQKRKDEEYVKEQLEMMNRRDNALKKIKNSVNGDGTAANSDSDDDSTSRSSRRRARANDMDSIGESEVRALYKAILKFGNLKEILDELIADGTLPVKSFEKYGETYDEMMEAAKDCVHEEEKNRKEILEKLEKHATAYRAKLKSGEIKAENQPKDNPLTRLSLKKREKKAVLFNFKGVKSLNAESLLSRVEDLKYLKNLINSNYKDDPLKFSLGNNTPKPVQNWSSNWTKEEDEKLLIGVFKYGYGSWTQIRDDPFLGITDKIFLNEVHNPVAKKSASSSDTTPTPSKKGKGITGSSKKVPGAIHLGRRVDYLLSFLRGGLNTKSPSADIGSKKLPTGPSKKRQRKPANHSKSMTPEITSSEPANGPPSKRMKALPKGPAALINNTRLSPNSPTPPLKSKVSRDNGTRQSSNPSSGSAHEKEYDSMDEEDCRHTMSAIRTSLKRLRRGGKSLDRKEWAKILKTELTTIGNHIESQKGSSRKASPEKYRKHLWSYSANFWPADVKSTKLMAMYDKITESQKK

Chain of Protein translocase subunit SecA (Escherichia coli (strain K12)) (P10408 whole entry): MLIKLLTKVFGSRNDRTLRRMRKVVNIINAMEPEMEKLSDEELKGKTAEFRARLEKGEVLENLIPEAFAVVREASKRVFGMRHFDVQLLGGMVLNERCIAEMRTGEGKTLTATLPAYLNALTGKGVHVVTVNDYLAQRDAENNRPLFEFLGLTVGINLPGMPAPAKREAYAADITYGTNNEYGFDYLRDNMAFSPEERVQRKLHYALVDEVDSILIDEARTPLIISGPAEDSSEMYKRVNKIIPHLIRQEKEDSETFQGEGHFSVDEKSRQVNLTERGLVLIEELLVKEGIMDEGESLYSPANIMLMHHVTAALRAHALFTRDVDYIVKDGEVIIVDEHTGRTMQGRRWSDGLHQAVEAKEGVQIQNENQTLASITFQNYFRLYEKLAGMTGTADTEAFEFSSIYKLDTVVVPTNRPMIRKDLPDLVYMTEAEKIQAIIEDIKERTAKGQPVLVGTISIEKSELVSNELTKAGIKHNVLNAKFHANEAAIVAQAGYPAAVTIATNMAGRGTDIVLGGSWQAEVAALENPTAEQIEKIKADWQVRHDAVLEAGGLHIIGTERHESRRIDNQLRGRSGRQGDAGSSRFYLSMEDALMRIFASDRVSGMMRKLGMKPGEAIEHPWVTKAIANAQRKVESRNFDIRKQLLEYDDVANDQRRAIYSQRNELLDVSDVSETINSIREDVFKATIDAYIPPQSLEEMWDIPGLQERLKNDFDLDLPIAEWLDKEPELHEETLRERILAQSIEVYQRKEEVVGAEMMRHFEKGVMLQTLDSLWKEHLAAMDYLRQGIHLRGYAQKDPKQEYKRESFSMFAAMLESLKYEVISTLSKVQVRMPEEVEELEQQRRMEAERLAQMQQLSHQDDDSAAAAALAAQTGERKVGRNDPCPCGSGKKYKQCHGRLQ

SMILES	Percent Effect [1] [%]	Percent Effect [2] [%]	Percent Effect [3] [%]	Percent Effect [4] [%]	Percent Effect (Trypanosoma cruzi) [%]	Percent Effect [5] [%]	Percent Effect [6] [%]	Percent Effect (Homo sapiens) [%]	Percent Effect [7] [%]	Percent Effect [8] [%]	Percent Effect [9] [%]
CCn1nccc1CNC(=O)C1CC1	-5.07	10.4	-0.00833	7.25	5.61	-4.14	10.7	-23.9	8.6	18.5	132
O=C(N[C@@H]1CN(c2ncccn2)[C@@H]2CCCO[C@@H]21)c1cnccn1	-3.44	2.67	2.76	2.22	0.772	-38.9	9.91	-16.7	6.25	20	-7.55
CN1CC(=O)N(c2ccccc2)CC12CCN(Cc1cccnc1)C2 (configuration not stated)	-2.77	0	0.129	2.38	-0.397	2	5.74	3.56	4.17	1.24	5.73
CCC(CC)c1cc(C(=O)N2CCCC(n3cncn3)C2)on1 (configuration not stated)	-2.21	-1.39	-4.63	9.13	3.6	22.5	11.9	-8.85	1.05	5.13	0.586
Cc1cnn(CC2CN(c3ncnc4ccccc34)CCO2)c1 (configuration not stated)	-1.94	-7.59	1.23	9.68	8.03	-1.14	1.39	37.6	1.48	1.27	-3.24
CCOC(CC)C(=O)NCCC(=O)N1CCN(c2ncccn2)CC1 (configuration not stated)	-2.66	2.63	4.87	5.24	5.94	0	7.19	0.555	3.19	5.2	1.78
CC(C)Oc1ccc(CNC(=O)CC(F)(F)F)cc1F	-5.61	10.5	-1.12	6.95	-2.52	1.08	1.78	-11.2	4.43	11.1	-4.45
CCN(CCNC(=O)c1ccccc1Br)C1CC1	-1.99	-6.33	-0.476	-1.28	-0.923	7.53	10.3	5.43	1.04	-10.1	-18
Cc1noc(C)c1CN1CC[C@H]2OCC[C@@H](C(=O)N3CCCO3)[C@@H]2C1	-8.03	16	-5.74	-1.2	5.02	-43.5	14.7	-8.37	-1.04	2.5	-6.96
CN1C(=O)CC(c2cnn(C)c2)C12CCN(C(=O)C1CC=CC1)CC2 (configuration not stated)	-3.3	-2.7	6.7	5.51	-2.25	-2.23	7.2	-12.6	-1.08	-2.56	9.24
COc1ccc(C(=O)NCC(c2cccn2C)N2CCCC2)c(OC)c1 (configuration not stated)	-5.97	13	-5.29	-1.12	1.08	-1.94	18.3	-21.8	6.35	11.5	-8.35
c1nc2n(n1)CC(NCc1nc(-c3ccsc3)no1)CC2 (configuration not stated)	-3.43	0	-5.33	-3.06	-1.02	-0.554	-5.92	4.74	2.97	6.1	7.25
CCc1nc(CN2CCCN(c3nc4ccccc4o3)CC2)no1	7.05	13	-1.96	2.65	-9.14	-13.8	12.2	23.6	4.3	8.64	-0.262
CN(C)CC(=O)N1CCOC2(CCCN(c3ncccc3F)C2)C1 (configuration not stated)	-5.7	8.11	1.61	5.4	0	1.25	4.48	8.63	7.92	13.4	-5.27
CN1CCCc2cc(NC(=O)N3CCOC(C(N)=O)C3)ccc21 (configuration not stated)	4.12	21.9	34.2	5.33	5.75	-1.2	10.5	14.3	8.33	21	-3.37
O=C(c1ccncc1)N1Cc2ccccc2OC2(CCOCC2)C1	-2.73	9.46	10.5	1.54	0.395	-5.8	16.1	7.47	4.3	6.49	-15.3
Cc1noc(CCCC(=O)NC(C)c2cn(-c3ccccc3)nn2)n1 (configuration not stated)	-1.64	0	3.68	6.5	6.58	1.15	6.35	-19.3	2.45	4.88	-6.39
O=C(CCc1nc2cccnc2[nH]1)NCc1cccnc1	-3.19	25.3	-5.37	0.97	3.34	-0.88	15.5	9.81	8.47	15.4	-10.2
Cc1scc(C(=O)N2CCC3(CC(=O)NC3=O)C2)c1-c1ccccc1 (configuration not stated)	-2.27	5.41	3.06	1.45	1.35	2.86	12.2	0.902	8.99	9.76	-5.21
Cc1cc(C)c2c(c1)C1(CC(=O)Nc3c1cnn3C(C)C)C(=O)N2 (configuration not stated)	0.0889	4	4.34	1.54	0.982	-6.16	8.87	21.1	3.17	2.56	-5.39
CN(C)Cc1nnc(C2CCN(C(=O)CCc3cccs3)CC2)n1C	-3.21	13.5	-7.22	25.4	4.83	1.43	12.1	5.64	6.88	14.6	72.9
Cc1ccc(NC2CCN(C(=O)CCNS(C)(=O)=O)CC2)nn1	-4.31	-2.7	-5.25	9	-0.279	-5.36	-5.21	2.45	1.98	6.1	7.54
